From PubChem BioAssay
Pf apPOL inh = Pf-apPOL DNA polymerase inhibition | AID 1794808 | Recombinant Pf-apPOL, molecular beacon fluorescence, 1.5 h | inhibition, % at 10 µM | hit rate 0.25% among 210,000
mHTT-CaM PPI inh = disrupts binding of mutant huntingtin to calmodulin. P42858. AlphaScreen His-mHTT/GST-CaM binding, luminescence. inhibition, % at 15 µM. hit rate 3.6% among 190,000. AID 1671202
Hits are given with their value; – = inactive; · = no result given; + = active, no number. Shown is part of a subset that was picked to be rich in hits. Cut-off read from the data, not from the text of the source: active = inhibition above about 50%; inactive = the rest.

SMILES	Pf apPOL inh	mHTT-CaM PPI inh
Cc1cccc(NC2=C(NCCO)C(=O)c3ccccc3C2=O)c1	–	74.1
Brc1cccc(CNc2cc3c(cc2Br)OCCO3)c1	–	78
O=c1cc(-c2ccccc2Cl)oc2c(NS(=O)(=O)c3cc(Cl)cc(Cl)c3O)ccc(O)c12	–	97
O=C(Nc1ccc2c(c1)OCO2)C(=O)NC(c1ccccc1)c1ccccc1	–	–
CCOC(=O)c1ccc(NC(=O)N2CCCC2c2cc(C)no2)cc1 (stereo not drawn)	–	–
O=C(Cc1csc(NC(=O)c2cnccn2)n1)NCCc1c[nH]c2ccccc12	–	53
COc1cc(/C=C2/C(=O)N(c3ccc(C(=O)O)cc3)N=C2C)cc(OC)c1OC	–	–
CC(=O)Nc1ccccc1NC(=O)COc1ccccc1	–	–
O=C(Cn1nnc(-c2ccccc2)n1)Nc1cccc([N+](=O)[O-])c1	–	–
CC(C)(C)c1ccc(OCC(=O)O/N=C(\N)c2cccnc2)cc1	–	–
O=C(CCn1cccc(C(F)(F)F)c1=O)Sc1ccc(Cl)cc1	–	·
COc1cccc(C2Oc3c(OC)cccc3C3CC(c4cccs4)=NN32)c1 (stereo not drawn)	–	–
CCCN1C/C(=C\c2cccc(OC)c2OC)C(=O)/C(=C/c2cccc(OC)c2OC)C1	–	50
COc1ccc(OC)c(NS(=O)(=O)c2ccc3[nH]c4c(c3c2)CCCC4)c1	–	71
CCOc1cccc(C2Oc3ccccc3C3CC(c4cccs4)=NN32)c1O (stereo not drawn)	–	50.0
Cc1nnc(Cc2ccc(C(=O)O)cc2)s1	–	–
COc1ccc(C2CC(=O)C3=C(C2)Nc2ccccc2NC3c2ccccc2F)cc1OC (stereo not drawn)	–	–
COc1ccc(C(=O)N2CCc3nc4cc(-c5ccccc5)[nH]n4c(=O)c3C2)c(OC)n1	–	–
COc1ccc(OC(C)C(=O)NCCc2ccccc2)cc1 (stereo not drawn)	–	–
COc1ccc(C(=O)CC2(O)C(=O)Nc3ccccc32)cc1[N+](=O)[O-] (stereo not drawn)	–	–
O=C(Nc1cnc(N2CCCC2)nc1)c1ccc(Cl)cc1	–	–
S=c1[nH]nc(-c2ccco2)n1/N=C/C=C/c1ccco1	·	–
Cc1ccc(CC(=O)N2CCCC2c2nc(-c3cccc(Cl)c3)no2)cc1 (stereo not drawn)	–	60.6
CN(C)c1ccc(C(=O)Nc2nc(C(C)(C)C)cs2)cc1[N+](=O)[O-]	–	62
CCC(C)NC(=O)c1cnn2c(C)c(Cc3ccccc3C)c(C)nc12 (stereo not drawn)	–	87.0
SMILES	Pf apPOL inh	mHTT-CaM PPI inh
Cc1cc(-c2nnc(NC(=O)c3cc(=O)c4ccccc4o3)o2)c(C)o1	–	–
COc1ccc(C(CC(=O)N2CCCC2)c2c(OC)cc(OC)c3ccc(=O)oc23)cc1 (stereo not drawn)	–	–
Cc1ccc2c(CN3CCC(C)CC3)cc(=O)oc2c1	–	–
Cn1cc(Cl)c(C2NN=C(SCC(=O)Nc3ccc(C(C)(C)C)cc3)S2)n1 (stereo not drawn)	–	·
COc1ccc(CNC2CCN(c3ccc(C(=O)Nc4ccc(F)cc4)cn3)C2)c(O)c1 (stereo not drawn)	–	–
COc1ccc(/C=C2\CCCC3=C2OC(N)=C(C#N)C3c2ccc(OC)c(OC)c2)cc1OC (stereo not drawn)	–	–
COCCN=C1Nc2ccccc2NC12CCCN(C(=O)c1ccc(C)c(F)c1)C2 (stereo not drawn)	–	–
COc1cc(/C=C2/SC(=Nc3cc(C)cc(C)c3)NC2=O)cc([N+](=O)[O-])c1O	–	54
CCC(CC)C(=O)N1CCC(n2c(C)nc3cccnc32)C1 (stereo not drawn)	–	–
O=C(CC(=O)c1ccccn1)c1ccccn1	–	·
O=C(c1ccncc1)N1CCC(Oc2cc(N3CCCCC3)ncn2)C1 (stereo not drawn)	–	–
CCOC1=NN(c2ccc([N+](=O)[O-])cc2)C(=O)/C1=C/c1ccc(F)cc1	–	–
COc1ccccc1CNC(=O)c1cccc(C2CCCN(C(=O)NC(C)C)C2)c1 (stereo not drawn)	–	–
O=C(Cn1nc(-c2ccc(Cl)cc2)c2ccccc2c1=O)Nc1ccc(Cl)cc1	–	–
CSc1ccccc1N1C(=O)C2CC(C)=C(C)CC2C1=O (stereo not drawn)	–	–
COc1cccc2cc(C(N)=O)c(=Nc3ccc(-c4ccccc4)cc3)oc12	–	–
COc1cc(C(CCN2CCCC(C)C2)c2c(OC)cc(OC)c3c(-c4ccccc4)cc(=O)oc23)cc(OC)c1OC (stereo not drawn)	–	87.2
Nc1ccc(C(=O)c2ccc(N)c(N)c2)cc1N	–	–
COc1cccc(-c2cc(C(=O)N3CCCC3c3cccc(C)c3)on2)c1 (stereo not drawn)	–	–
CCC1CCCCN1C(=O)c1ccc2ncc3c(=O)n(-c4ccccc4)[nH]c3c2c1 (stereo not drawn)	–	66.4
N#Cc1c(N=Cc2ccco2)sc2c1CCCC2	·	–
CCn1c(=O)c2ccnn2c2ccc(C(=O)NCc3cccc(C)c3)cc21	–	–
CN(C)c1ccc(/C=C2\N=C(c3ccc(C(C)(C)C)cc3)OC2=O)cc1	–	–
Cc1ccsc1CCNS(=O)(=O)c1ccc2[nH]c3c(c2c1)CCCC3	–	62
Cc1ccc(Nc2c(-c3nc(C)no3)cnc3nc(C)ccc23)c(C)c1	–	–
SMILES	Pf apPOL inh	mHTT-CaM PPI inh
Cc1nc(Nc2ccc(F)cn2)sc1C(=O)N1CCc2ccccc2C1	–	64.6
CCOc1cc(/C=C2/SC(=Nc3ccccc3Cl)NC2=O)ccc1O	–	53.0
CCc1noc(C2(NC(=O)c3ccccc3Cl)CCCCC2)n1	–	–
Cc1ccc2c(NC(=O)C3CN(C(=O)c4ccc(F)c(F)c4)C3)cccc2n1	–	–
COc1ccc(CC(=O)Nc2cc(C)nn2C2CCS(=O)(=O)C2)cc1OC (stereo not drawn)	–	–
CCN(c1ccc(OC)cc1)S(=O)(=O)c1ccc2[nH]c3c(c2c1)CCCCC3	–	70
COc1ccc(C(=O)N2N=C(c3ccc(Br)cc3)CC2(O)C(F)(F)F)cc1 (stereo not drawn)	–	–
Cc1ccc(NC(=O)CN2CCc3ccccc3C2C(=O)N2CCCC2)cc1Cl (stereo not drawn)	–	64
CCN1CCN(C(=O)c2cc(Cl)ccc2OC)CC1	–	–
COc1cccc(C(=O)Oc2cc(C)[nH]c(=O)c2[N+](=O)[O-])c1OC	–	–
CCOC(=O)CC[C@@H]1CC[C@]2(CCCN(Cc3cccs3)C2)O1	–	94
Cc1[nH]nc2c1C(c1ccc3c(c1)OCO3)C(C#N)=C(N)O2 (stereo not drawn)	–	–
COc1ccc(NC(=O)c2ccc(CN3CCc4ccccc4C3)cc2)cc1	–	–
O=C(NCc1ccccn1)c1ncn[nH]1	–	–
CC1=Nc2ccccc2C1=Cc1sc(=N)n(-c2nccs2)c1O	–	100
Cc1ccnc(NC(=O)c2ccc(C(C)C)cc2)c1	–	–
Cc1cc(C)c2c(c1)[nH]c1nnc(SCC(=O)NCc3ccccc3)nc12	–	–
O=C1CCC(OCc2ccccc2)CCN1[C@H](CSc1ccccc1)Cc1ccccc1 (stereo partly drawn)	–	53
Cc1cc(I)ccc1NC(=O)c1ccc2c(c1)OCCO2	–	–
c1coc(C2=Nc3ccccc3SC(c3ccc4c(c3)OCO4)C2)c1 (stereo not drawn)	–	51
Cc1cccc(COC[C@H](Cc2ccccc2)N2CCN(C(=O)c3cccc(Cl)c3)CCC2=O)c1	–	98
COc1ccc(/C=C2\C=C(c3ccccc3)N(c3ccc(C(=O)O)cc3)C2=O)cc1	–	–
CCN1CCN(C(=O)C2CC(=O)N(Cc3ccccc3F)C2)CC1 (stereo not drawn)	–	–
CC(C(=O)Nc1nc2c(s1)CCCC2)n1nc(-c2ccc(F)cc2)ccc1=O (stereo not drawn)	–	88
Cc1nc(-c2ccccc2)nc2c1CCC(=O)N2Cc1cccnc1	–	–
CSc1cccc(NC(=O)Cn2ccc3c(=O)[nH]ccc32)c1	–	–
O=C1OC(c2cccc(Br)c2)=N/C1=C\c1cccc(Cl)c1	–	–
